Source: PubChem
The entries come from a sample that favours hits as a whole.
Dicer inh – blocks human Dicer maturation of pre-miR-21. Q9UPY3. cat-ELCCA pre-miR-21 Dicer processing, chemiluminescence; hits give high values. z-score at 25 µM. 6% of 47,000 active; in the data active means z-score above about 3, passing the limit was not always enough;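 further: plate controls were vehicle for no effect and no enzyme for full effect; higher signal means more uncleaved substrate so more Dicer inhibition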
Numbers without * were called inactive.

SMILES | Dicer inh
COc1cccc(OC)c1OCCNCC1COc2ccccc2O1 (centres undefined) | 0.04
Cc1ccc2c(c1)-c1cc(C)nn1C(c1ccc(N(C)C)cc1)N2 (centres undefined) | 6.8*
Cc1c(C(=O)OCC(C)(C)CN(C)C)oc2ccccc12 | -1.2
O=C1c2c(O)ccc(O)c2C(=O)c2c(NCCNCCO)ccc(NCCNCCO)c21 | 21*
COc1ccc(S(=O)(=O)Nc2ccc3oc4c(c3c2)C(=O)CCC4)cc1 | 0.14
Cc1nc2ccccc2n1-c1ccccc1 | -1.5
O=C(CC1(O)C(=O)Nc2ccc(Cl)cc21)c1ccccc1 (centres undefined) | 3
CCN(CC)CCn1c(NCc2ccncc2)nc2ccccc21 | 2.7
CSc1sc(Br)c2c1C(=O)CCC2 | -0.71
O=c1oc2ccccc2n1CC(O)Cn1c(=O)oc2ccccc21 | 1.8
Cc1cc(O/C=C/C(=O)c2ccc(Br)cc2)ccc1Cl | 0.52
CCc1c(O)nc(SCC(=O)N2CCc3ccccc32)n(-c2ccccc2)c1=O | -1
Cc1ccc(S(=O)(=O)N2CCCOC2)cc1 | 3.8*
CS(=O)(=O)c1scc(-c2ccccc2)c1C#N | -1.1
CNc1ccc(Cl)cc1C(=O)NC(C)(C)C | 0.15
Cc1nn(-c2ccccc2)c2c1C1=C(C(=O)CC(C)(C)C1)C(c1ccc(N(C)C)cc1)N2 (centres undefined) | 3.4*
Clc1ccc(-c2nc(CSc3nc4ccccc4n4cccc34)cs2)cc1 | -1.2
COc1cc(C2c3c(oc4ccccc4c3=O)C(=O)N2c2ccccn2)ccc1OCCC(C)C (centres undefined) | 3.5*
CC1=C(C(=O)OCC2CCCO2)C(c2ccccc2C)C2=C(CC(C)(C)CC2=O)N1 (centres undefined) | -0.02
CC1CCN(S(=O)(=O)c2ccc3[nH]c(=O)[nH]c3c2)CC1 | 0.37
CC1=C(C(=O)Nc2ccccc2)S(=O)CCO1 (centres undefined) | 3.3*
CC(C)C12CN3CC(C(C)C)(CN(C1)C3c1ccc(O)cc1O)C2=O (centres undefined) | 5.7*
COc1ccc(C2CC(c3ccc(Cl)cc3)Nc3nc(N)nn32)cc1OC (centres undefined) | -1.2
CCOC(=O)c1c(NC(=O)CSc2nnc3c(n2)[nH]c2ccccc23)sc2c1CCCC2 | 0.97
CSc1n[nH]c(NC(=O)c2ccccc2Cl)c1S(=O)(=O)c1ccc(Cl)cc1 | -0.02
SMILES | Dicer inh
CC1=C(C(=O)OCC2CCCO2)C(c2ccccc2F)C2=C(CC(C)(C)CC2=O)N1 (centres undefined) | 4.7*
N#CC1=C(N)Oc2n[nH]c(-c3ccccc3)c2C1c1ccc(Cl)cc1 (centres undefined) | -5.1
CCOC(=O)CCCCCN1C(=O)c2cccc3cccc(c23)C1=O | -0.47
O=C(Nc1ccc2nc(NC(=O)C3CCCCC3)sc2c1)c1cccs1 | 0.87
Cc1cc2n(n1)C(c1ccc(N3CCCC3)cc1)Nc1ccccc1-2 (centres undefined) | 4.5*
COc1ccc(Br)c(C(=O)NNC(=O)c2ccccc2N)c1 | -0.9
CC(C)c1cccc2c1OC(C(C)C)C(=S)N2CC(=O)O (centres undefined) | -0.6
Cc1ccc2c(C(=O)CN(C)C)c(C)[nH]c2c1 | 1.3
CN(C)c1ccc(NC(=O)c2cc3sc4ccccc4c3s2)cc1 | 6.5*
O=C(CSc1nc2ccccc2c(=O)n1Cc1ccco1)c1ccccc1 | -1.3
CCn1c(=S)[nH]c2sc(C)c(C)c2c1=O | -1.1
O=C(NCc1ccccc1)c1nn2c(c1Br)NC(c1ccccc1)CC2C(F)(F)F (centres undefined) | 5.2*
Cc1ccc(-c2nn(-c3ccccc3)c(=O)c3ccccc23)cc1C | -1
Cc1ccc(Sc2cccc3nc(N)nc(N)c23)cc1 | -0.41
CSc1nsc(SCC(=O)Nc2cc(C)on2)n1 | -2.5
O=C(N/N=C/c1cc([N+](=O)[O-])ccc1N1CCCCC1)c1ccccc1 | 0.11
Cc1ccc(C(=O)O)cc1-n1cccc1 | -0.63
COCc1cc(=O)[nH]c(SCC(=O)c2ccccc2)n1 | 0.79
CC(C)(C)Nc1nc(Oc2ccc(=O)n(-c3ccccc3)n2)nc(N2CCOCC2)n1 | -0.55
COc1ccc(-c2cc(=O)c3ccccc3o2)cc1 | 0.02
O=C(NNc1ncc(C(F)(F)F)cc1Cl)c1ccccc1Cl | -3
c1ccc(SC(Sc2ccccc2)c2ccccc2)cc1 | -1
FC(F)(F)c1ccccc1-n1nnnc1-c1ccc(Cl)cc1 | -2.7
Cc1cc(C(F)(F)F)nc2c(Br)c(-c3ccc(Cl)cc3)nn12 | -1.4
CN(C)/C=C/C(=O)c1ccc(Br)s1 | -0.94
SMILES | Dicer inh
Cc1cc(C)nc(N2C(=O)CC(C(=O)O)NC2=NCCc2c[nH]c3ccccc23)n1 (centres undefined) | 2.4
Cc1cc(C)nc(Nc2nc3ccccc3o2)n1 | 4.6*
CC1=N/C(=C/c2ccc(Cl)c(Cl)c2)C(=O)O1 | 3.2*
C=CCOc1cccc(C2c3c(oc4ccccc4c3=O)C(=O)N2c2ccccn2)c1 (centres undefined) | 2.2
CCOc1ccc2c(c1)-c1c(sn(-c3ccccc3OC)c1=S)C(C)(C)N2 | 0.92
O=[N+]([O-])c1c(Oc2cccc(C(F)(F)F)c2)ncnc1Oc1cccc(C(F)(F)F)c1 | -0.6
C=CCn1c(SCc2n[nH]c(=S)n2C)nnc1-c1ccccc1 | -0.49
CCOC(=O)c1c(C)oc2ccc(OCC(N)=O)cc12 | 3
CCc1ccc(C(=O)/C=C/Sc2nc3ccc(C)cc3[nH]2)cc1 | 0.92
Cc1noc(-c2ccc(Cl)cc2)c1C(=O)NNC(=O)c1ccc(C(F)(F)F)cc1 | 3.8
Cc1ccc(NC(=O)/C=C/C(=O)Nc2ccc(C)c(Cl)c2)cc1Cl | 0.84
S=c1[nH]nc2nc(-c3ccccc3)c(-c3ccccc3)nn12 | -0.34
Cn1c(SCC(=O)Nc2cccc(Cl)c2)nnc1-c1ccc(C(C)(C)C)cc1 | -0.75
Cc1cc(Cl)ccc1NC(=O)CSc1nnc(/N=C/N(C)C)s1 | -0.65
Nn1nnc2ccccc21 | -0.53
Cc1cc(C)c(N=C2SCC(=O)N2Cc2ccco2)c(C)c1 | 4.8*
Cc1[nH][nH]c(=O)c1C(c1ccc(OCc2ccccc2Cl)cc1)c1c(C)[nH][nH]c1=O | -6.6
CC1(C)CC(=O)C2=C(C1)Nc1ccc3ccccc3c1C2c1ccccn1 (centres undefined) | 0.86
COc1ccc2c(c1)c(C(=O)CNc1nc(C)cs1)c(C)n2C | 1.6
Oc1ccc(C2Nc3ccc4ccccc4c3C3C=CCC32)cc1 (centres undefined) | 1.1
c1ccc(-c2nc3ccccc3s2)nc1 | 0.55
OCCNc1ncnc2ccccc12 | 0.02
Nc1nc(-c2ccccc2)cc(=O)[nH]1 | 0.66
Cc1ccc(-c2cc(=O)c3c(=O)n(-c4ccccc4)[nH]c3[nH]2)cc1 | -0.59
Cn1c(=O)n(CC(=O)O)c(=O)c2c1nc1n2CCN1c1ccc(Cl)cc1 | 3.4*
Cc1ccc(Cn2nc([N+](=O)[O-])cc2C(=O)O)cc1 | 0.85
CC1SC(c2cccnc2)N(c2ccc(Cl)cc2)C1=O (centres undefined) | 6.3
Cc1ccc(C2CC(C(F)(F)F)n3nc(C(=O)NC(C)C)cc3N2)cc1 (centres undefined) | -0.35
